Entries with a potency or affinity are not part of this list. Records with an inconclusive call do not appear. Unmarked numbers belong to inactive results.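 Rule for the calls: active = fluorescent signal drops by 40% or more, counted as a hit; inconclusive = no clear call, values can overlap the other calls; inactive = the rest, including any activity in the opposite direction.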
Test: inhibitors of fibronectin matrix deposition, dose response, AH1F cells, Alexa488-FN fluorescence, cherry-picks (AID 1035475);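 note: AH1F fibroblasts incorporating labeled fibronectin into their extracellular matrix; 0% = neutral control wells and -100% = wells without labeled fibronectin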
Details: AH1F fibroblasts, overnight; series mostly up to 35 µM; activity change, negative = inhibition: at the top concentration

| Compound | activity change, negative = inhibition |
| --- | --- |
| C[C@@H]1CN([C@@H](C)CO)C(=O)c2cc(NC(=O)CCCN(C)C)ccc2O[C@H]1CN(C)Cc1ccc(-c2ccccc2)cc1 | -2.69% |
| C[C@@H](O)C#Cc1ccc2c(c1)O[C@@H](CN(C)C)[C@@H](C)CN([C@@H](C)CO)S2(=O)=O | 21.2% |
| O=C(Nc1ccccc1F)N1C[C@@H]2[C@H](c3ccccc31)[C@H](CO)N2C(=O)C1CCOCC1 | 33.8% |
| C[C@H](CO)N1C[C@H](C)[C@@H](CN(C)C(=O)c2cccc(F)c2)Oc2ncc(-c3ccccc3)cc2C1=O | 20.2% |
| C[C@@H]1CN([C@H](C)CO)C(=O)c2cc(NC(=O)CCCN(C)C)ccc2O[C@@H]1CN(C)Cc1ccc(-c2ccccc2)cc1 | 7.33% |
| COC(=O)C[C@H]1CC[C@H]2[C@H](COc3ccc(NC(=O)Cc4cccs4)cc3C(=O)N2C)O1 | 16.8% |
| Cc1ccc(S(=O)(=O)N2CC[C@H]3[C@H](CO)Nc4ccc(-c5cccc(C(=O)N(C)C)c5)cc4[C@H]32)cc1 | -23.6% |
| CO[C@H]1CN(C)C(=O)c2cc(NC(=O)Nc3ccc(Cl)c(Cl)c3)ccc2OC[C@H](C)NC[C@@H]1C | -15.6% |
| C[C@H](O)C#Cc1ccc2c(c1)O[C@H](CN(C)C)[C@H](C)CN([C@H](C)CO)S2(=O)=O | 28.2% |
| COCC(C)n1c(SCc2nc(N)nc(Nc3ccccc3C)n2)nc2ccccc2c1=O (stereo not given) | -35.8% |
| O=C(Nc1ccccc1F)N1C[C@@H]2[C@H](c3ccccc31)[C@@H](CO)N2C(=O)C1CC1 | 16.1% |
| Cc1cccc(NC(=O)c2ccc(S(=O)(=O)N3CCCCC3)cc2)n1 | -12.8% |
| Cc1ccc(S(=O)(=O)N2CC[C@@H]3[C@@H](CO)Nc4ccc(-c5cccc(C(=O)N(C)C)c5)cc4[C@@H]32)cc1 | 15.5% |
| Cc1ccc(C(O)c2ncc(-c3cccc4ccccc34)[nH]2)cc1F (stereo not given) | -18.8% |
| C[C@@H]1CN([C@H](C)CO)C(=O)c2cc(-c3ccccc3)cnc2O[C@H]1CN(C)C(=O)c1cccc(F)c1 | 27.5% |
| C[C@H]1CN([C@@H](C)CO)C(=O)c2cc(-c3ccccc3)cnc2O[C@@H]1CN(C)C(=O)c1cccc(F)c1 | 18.6% |
| C[C@H]1CN([C@@H](C)CO)C(=O)c2cc(NC(=O)CCCN(C)C)ccc2O[C@H]1CN(C)Cc1ccc(-c2ccccc2)cc1 | -3% |
| COc1cccc(S(=O)(=O)N2CC[C@@H]3[C@H]2c2cc(-c4ccc(C#N)cc4)ccc2N[C@@H]3CO)c1 | -9.22% |

| Compound | activity change, negative = inhibition |
| --- | --- |
| Cc1ccc(S(=O)(=O)N2CC3(C)CN(S(=O)(=O)c4ccc(C)cc4)CC(C)(C2)C3=O)cc1 | 6.47% |
| C[C@H](O)C#Cc1ccc2c(c1)O[C@H](CN(C)C)[C@@H](C)CN([C@H](C)CO)S2(=O)=O | 38.2% |
| N#C[C@@H]1[C@H](c2ccccc2C2=CCCCC2)[C@H](CO)N1S(=O)(=O)c1ccccc1 | 25.5% |
| COc1ccccc1CC(=O)OC(C)C(=O)Nc1ccc(S(=O)(=O)N2CCCCC2)cc1 (stereo not given) | -36.8% |
| O=S(=O)(c1ccccc1F)N1CC[C@@H]2[C@H](CO)Nc3ccc(-c4cccc(F)c4)cc3[C@@H]21 | 21.5% |
| C[C@H](O)C#Cc1ccc2c(c1)O[C@H](CN(C)C)[C@H](C)CN([C@@H](C)CO)S2(=O)=O | 28% |
| CO[C@H]1CN(C)C(=O)c2cc(NC(=O)Nc3cc(Cl)cc(Cl)c3)ccc2OC[C@@H](C)NC[C@@H]1C | 9.01% |
| O=C(Nc1ccccc1F)N1C[C@H]2[C@@H](c3ccccc31)[C@@H](CO)N2C(=O)C1CC1 | 25.7% |
| S=C(NCC1CCCO1)Nc1ccc(Cl)cc1Cl (stereo not given) | -11% |
| CC(C)Cc1nnc(NC(=O)CSc2nc(N)cc(=O)[nH]2)s1 | 5.29% |
| CC1(C)Cc2c(C#N)c(SCC(=O)c3ccccc3)nc(N3CCOCC3)c2CS1 | -29.1% |
| CO[C@H]1CN(C)C(=O)c2cc(NC(C)=O)ccc2OC[C@@H](C)N(C(=O)CN2CCOCC2)C[C@H]1C | 43.6% |
| COCC(=O)Nc1ccc2c(c1)C(=O)N(C)[C@@H]1CC[C@H](CC(=O)NCc3ccccc3Cl)O[C@H]1CO2 | 32.7% |
| C[C@H](CO)N1C[C@H](C)[C@H](CN(C)C(=O)Nc2cccc3ccccc23)Oc2c(NC(=O)Nc3ccc(C(F)(F)F)cc3)cccc2C1=O | 14.8% |
| Cc1ccc(NC(=O)COC(=O)c2cc(Cl)ccc2[N+](=O)[O-])c(C)c1 | -12.9% |
| COCC(=O)Nc1ccc2c(c1)C(=O)N(C)[C@H]1CC[C@H](CC(=O)NCc3ccccc3Cl)O[C@@H]1CO2 | 27.3% [at 30 µM] |
| CO[C@H]1CN(C)C(=O)c2cc(NC(=O)Nc3ccc(C(F)(F)F)cc3)ccc2OC[C@H](C)NC[C@H]1C | 15.1% |

— PubChem BioAssay AID1035475 (Broad Institute, 2014)
